# 12-LOX inh – Primary qHTS assay for inhibitors of human arachidonate 12S-lipoxygenase (ALOX12): Round 2; actives 1.1% (n = 580,000); Polyunsaturated fatty acid lipoxygenase ALOX12 (Homo sapiens), P18054; purified 12hLO, xylenol orange hydroperoxide absorbance; Potency, µM (top dose mostly 108 µM), for inactives: top-dose activity change, negative = inhibition, actives largely listed as inhibitors
# Target sequence (P18054 whole entry, looked up): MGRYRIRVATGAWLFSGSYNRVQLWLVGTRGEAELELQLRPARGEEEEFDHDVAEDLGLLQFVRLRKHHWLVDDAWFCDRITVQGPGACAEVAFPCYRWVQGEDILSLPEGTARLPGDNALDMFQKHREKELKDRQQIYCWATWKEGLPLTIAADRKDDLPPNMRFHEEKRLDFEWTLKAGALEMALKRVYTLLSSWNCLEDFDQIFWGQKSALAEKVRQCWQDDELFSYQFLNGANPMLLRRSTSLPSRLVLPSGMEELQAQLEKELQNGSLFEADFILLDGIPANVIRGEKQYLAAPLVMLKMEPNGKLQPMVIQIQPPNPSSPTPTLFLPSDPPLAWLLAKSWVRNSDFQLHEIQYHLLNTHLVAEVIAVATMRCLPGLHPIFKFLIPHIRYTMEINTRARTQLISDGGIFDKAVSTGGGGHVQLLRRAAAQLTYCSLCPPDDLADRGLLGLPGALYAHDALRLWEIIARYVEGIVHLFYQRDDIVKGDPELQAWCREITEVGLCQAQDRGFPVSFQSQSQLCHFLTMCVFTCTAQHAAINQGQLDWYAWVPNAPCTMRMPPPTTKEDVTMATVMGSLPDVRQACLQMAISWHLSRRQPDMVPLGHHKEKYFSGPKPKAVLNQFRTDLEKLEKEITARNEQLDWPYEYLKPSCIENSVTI
#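 Hydroperoxide product was detected by ferrous iron/xylenol orange as the 573 to 405 nm absorbance ratio. Arachidonic acid at 40 uM (final) was turned over for 30 min at room temperature by 150 nM human 12hLO, pH 7.0 Hepes buffer, after 15 min compound preincubation.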
# VDR inhibitor – Inhibitors of the vitamin D receptor (VDR): qHTS; Vitamin D3 receptor (Homo sapiens), P11473; VDR-SRC2-3 peptide fluorescence polarization, 2 h; Potency, µM, for inactives: max response, negative = inhibition, actives largely listed as inhibitors; actives 0.93% (n = 400,000); AID 504847, 2011
#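 FP read-out; VDR + SRC2-3 coactivator peptide; 23 nl compound by pintool; 2 h RT incubation; reagents held at 4 deg C, protected from light.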
# Sfp inh – qHTS Assay for Inhibitors of Bacillus subtilis Sfp phosphopantetheinyl transferase (PPTase) | AID 1490, 2009 | 4'-phosphopantetheinyl transferase ffp (Bacillus subtilis), Q9F4F7 | Potency, µM, for inactives: largest response in the series, negative = inhibition, actives largely listed as inhibitors | Biochemical Sfp PPTase activity, qHTS | actives 3.5% (n = 310,000);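 also: the enzyme is Sfp with the accession as filed and its product quenches rhodamine fluorescence; 0% = enzyme reaction without inhibitor and -100% = no enzyme wells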
#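 Compounds were incubated with enzyme (final 15 nM) for 15 min at room temperature before substrate addition started the reaction. Fluorescence at 525 nm excitation, 598 nm emission was recorded immediately and after 30 minutes.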
# PLK1 PBD inh – qHTS for Inhibitors of PLK1-PDB (polo-like kinase 1 - polo-box domain): Primary Screen; Serine/threonine-protein kinase PLK1 (Homo sapiens), P53350; actives 2.8% (n = 360,000); Plk1 PBD binding of FITC phosphopeptide, fluorescence polarization; AID 720504, 2013; Potency, µM, for the others: max response, negative = inhibition, actives largely listed as inhibitors; also: series mostly up to about 57 µM; nearly all actives have a fitted effect of over 65% in size
# Numbers without * were called inactive; ? = inconclusive; · = no result given; ! = not confirmed by another sample. Hits are enriched below; roughly 4.2% of the tested compounds scored in any of these assays. Calls follow the shape of the dose curve; as a rule, active = well fitted curve in the direction sought with a large enough effect; inconclusive = small, poorly fitted or top-dose-only effect, or another doubt; inactive = no such curve, though single readings can be large; an effect the other way counts as inactive or inconclusive. Unless noted, % is scaled to controls: 0 for no effect and ±100 for the full control effect; potency is read from the fitted curve at half-maximal effect.
SMILES,12-LOX inh,VDR inhibitor,Sfp inh,PLK1 PBD inh
Cc1nc2ccccc2c2c(N)c3ccccc3n12,-22.8%,?,-1.2%,11.9µM*
Cc1ccc(C2=C/C(=C/c3cccnc3)C(=O)O2)c(C)c1,?,-19.4%,50.1µM*,-4.5%
Cc1ccccc1Nc1nnc(SCc2cc(=O)n3ccsc3n2)s1,1.7%,11.2%,?,-7.7%
Clc1ccccc1-c1nnn(Cc2ccc(-c3nn[nH]n3)cc2)n1,9.0%,-22.3%,9.5%,26.7µM*
COc1ccc(C(=O)Nc2ccc(Cl)c(S(=O)(=O)Nc3ccccc3OC)c2)cc1,-17.0%,-11.6%,15.0%,2.5%
CC1=C(C(=O)Nc2nc3ccccc3s2)C(c2ccco2)C(C#N)=C(SCC(=O)NC2CCCCC2)N1 (centres undefined),-17.6%,-1.8%,35.9%,-1.9%
COC(=O)c1ccc(C(=O)N(C)Cc2ccncc2)s1,7.2%,·,·,·
CC1(C)CC(=O)C(C(c2cc([N+](=O)[O-])ccc2Cl)C2C(=O)CC(C)(C)CC2=O)C(=O)C1,149.9%,-13.6%,·,-22.5%
COc1ccc(-c2nc(=S)[nH][nH]2)cc1,?,79.4µM*,?,?
C/C(=N\Nc1c(F)c(F)c(Br)c(F)c1F)c1ccncc1,77.5%,-13.8%,-14.9%,-10.9%
CC(=O)Nc1ccc(S(=O)(=O)Oc2ccc(C(=S)N3CCC(O)CC3)cc2)cc1,?,-7.0%,56.2µM*,?
COCCNc1nc(-c2ccc(N3CCCC3=O)cc2)cs1,11.2µM*,·,·,·
FC(F)Oc1ccc(NC(=S)NCc2ccccc2)cc1,?,-4.1%,11.4%,-15.3%
Cc1ccc(NC(=O)CCC(=O)OCC(F)(F)C(F)F)cc1,-1.2%,-19.1%,17.8%,-9.9%
Cc1ccc(CN(C)C(=O)C2CCC(=O)N(CCc3ccccc3)C2)o1 (centres undefined),11.0%,-6.0%,35.5µM*,-10.6%
COc1ccc(-n2c(=O)c3c(c4cc(OC)ccc4n3C)n(CC(=O)N3CCCC3)c2=O)cc1,-14.0%,13.3%,·,·
COc1cc(CN2CCN(Cc3ccccc3C(F)(F)F)CC2)cc(OC)c1OC,?,-12.9%,-29.5%,5.5%
COc1ccc(Cn2c(CCC(=O)Nc3cc(C)cc(C)c3)nc3cccnc32)cc1,-24.0%,-11.0%,·,·
O=C(Nc1nnc(-c2ccc(F)cc2)s1)c1ccco1,-1.7%,-14.8%,-1.1%,-2.6%
CCC1C(=O)C(C)(C)C(=O)OC1c1ccc([N+](=O)[O-])cc1 (centres undefined),?,-2.9%,-29.5%,-14.6%
COc1ccc(NC(=O)c2cc(C)no2)cc1,12.6µM*,19.1%,11.4%,4.9%
Clc1ccc(C2Nc3cccc4cccc(c34)N2)cc1,4.47µM*,-8.3%,?,?
Oc1ccc(-c2nc(=S)[nH][nH]2)cc1,?,8.4%,?,-28.2%
O=C(Nc1ccccc1)[C@@H]1[C@@H]2C(=O)N(c3ccc(F)cc3)C(=O)[C@@H]2[C@H]2C=CC=NN21,151.9%,6.1%,35.5µM*,-5.3%
Cc1ccc(CNC(=O)CCS(=O)(=O)c2cc3c(cc2Cl)NC(=O)CO3)cc1,-17.2%,?,8.9%,26.7µM*
SMILES,12-LOX inh,VDR inhibitor,Sfp inh,PLK1 PBD inh
O=C(O)CCCN1C(=O)/C(=C\c2ccccc2OCc2ccccc2)SC1=S,?,-25.3%,1.4%,26.7µM*
CO[C@H]1C[C@@H]2CC[C@@H](C)[C@@](O)(O2)C(=O)C(=O)N2CCCC[C@H]2C(=O)OC([C@H](C)C[C@@H]2CC[C@@H](O)[C@H](OC)C2)CC(=O)[C@H](C)/C=C(\C)[C@@H](O)[C@@H](OC)C(=O)[C@H](C)C[C@H](C)/C=C/C=C/C=C/1C (some centres undefined),20.9%,44.7µM*!,-6.7%,·
O=C1c2ccccc2C(=O)N1N(c1ccccc1)c1ccccc1,-7.7%,-1.0%,·,1.8%
C/C(CCc1ccc2c(c1)OCO2)=N\N=C(/N)SC1CC(=O)N(c2ccccc2F)C1=O (centres undefined),-3.0%,1.3%,79.4µM*,-5.3%
Cc1ccc(/C=N/NC(=O)C[n+]2ccccc2)o1,-0.9%,-14.3%,6.3%,-18.0%
CN(C)S(=O)(=O)c1cccc(NC(=S)NC(=O)c2ccco2)c1,?,-7.7%,·,-2.7%
COC(=O)[C@@H](N)Cc1ccc(O)cc1,·,·,-6.9%,·
CC(C)(C)NC(=O)C(=O)NN=C1CCCCCC1,3.1%,8.9%,11.4%,0.8%
CCc1cc2c3c(c1)C(C)CC(C)(C)N3C(=O)/C2=C1\SC(=O)NC1=O (centres undefined),0.0%,0.0%,6.1%,29.9µM*
COc1ccc(N2CCN(C(=O)C(C)n3c(=O)cc(C(F)(F)F)c4c(C)nn(C)c43)CC2)cc1 (centres undefined),-3.5%,6.2%,·,·
